For eight compounds, growth results are on record in PubChem BioAssay (NCI).

What all share (experiment): NCI-60 one-dose screen, 48 h (100 = growth as untreated, 0 = no growth, -100 = all killed)
Experiment [1] concerns SK-MEL-2 melanoma. The note with it: 10 µM unless noted.
Experiment [2] concerns EKVX NSCLC. The settings on record: 10 µM unless noted.
Experiment [3] has as its system SN12C renal. The settings on record: 10 µM unless noted.
For experiment [4], the system named is UO-31 renal. The note with it: 10 µM unless noted.
The subject of experiment [5] is TK-10 renal.
For experiment [6], the system named is ACHN renal. The settings on record: 10 µM unless noted.
In experiment [7] the test system is CAKI-1 renal. The note with it: 10 µM unless noted.
In experiment [8] the test system is A498 renal. The settings on record: 10 µM unless noted.
For experiment [9], the system named is CCRF-CEM leukemia. The settings on record: 10 µM unless noted.
In experiment [10] the test system is MOLT-4 leukemia. The note with it: 10 µM unless noted.
In experiment [11] the test system is SR leukemia. The note with it: 10 µM unless noted.
For experiment [12], the system named is RPMI-8226 leukemia. The settings on record: 10 µM unless noted.
Experiment [13] deals with OVCAR-8 ovarian. The note with it: 10 µM unless noted.
Experiment [14] has as its system OVCAR-5 ovarian. The settings on record: 10 µM unless noted.
In experiment [15] the test system is OVCAR-4 ovarian. The settings on record: 10 µM unless noted.
Experiment [16] has as its system SK-OV-3 ovarian. The settings on record: 10 µM unless noted.
In experiment [17] the test system is IGROV1 ovarian. The settings on record: 10 µM unless noted.
For experiment [18], the system named is OVCAR-3 ovarian. The settings on record: 10 µM unless noted.
The test system of experiment [19] is HS 578T breast. The settings on record: 10 µM unless noted.
The subject of experiment [20] is NCI/ADR-RES ovarian. The settings on record: 10 µM unless noted.

“And” between values parts separate entries of the source, which are not always exact repeats. Equal values may be shown once. Compounds without any hit were thinned out: in the full panel of roughly 83,000, 20% have a hit.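 Activity criterion: percent growth below 10, measured after cells in 96-well plates were exposed to a single compound concentration for 48 hours.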 A number with no mark means an inactive call. The source made the active and inactive calls.

With `O=C(/C=C/c1ccccc1Br)c1cccc(OCCCCOc2cccc(C(=O)/C=C/c3ccccc3Br)c2)c1`, the growth in experiment [1] was 104%; in experiment [2], 102%; in experiment [3], 96.6%; in [4], 81.3%; in experiment [5] (10 µM unless noted) it was 117%; in experiment [6], 98.6%. For the same compound, the growth in [7] is 91.9%; in experiment [8], 108%; in experiment [9], 88.5%; in [10], 91.6%; in experiment [11], 31.8%; in experiment [12], -11.7% (active). Further, the growth in [13] was 102%; in experiment [14], 105%; in experiment [15] it was 101%; in [16] it was 104%; in experiment [17], 92.4%; in [18], 108%. Also, in [19], the growth was 102%.
On to `C=C1C(=O)O[C@H]2[C@H]1CC/C(COC(=O)N[C@@H](Cc1c[nH]c3ccccc13)C(=O)OC)=C\CC[C@@]1(C)O[C@@H]21`, for which the growth in experiment [1] was 41.3%; in [2], 55.4%; in [3] it was 33.4%; in [4], 41.3%; in experiment [5] (10 µM unless noted), -23.2% (active); in [6], 7.04% (active). In addition, the growth was 29.7% in experiment [7]; 91.9% in experiment [8]; -12.3% (active) in experiment [9]; -13.2% (active) in experiment [10]; 3.24% (active) in experiment [11]; -14.2% (active) in experiment [12]. The growth is 37.1% in [13]; 66% in experiment [14]; 72.2% in experiment [15]; 78.8% in [16]; 0.0104% (active) in experiment [17]; -40.3% (active) in experiment [18]. Further, the growth is 77.8% in [19] and 88.2% in experiment [20].
`CN1CCCN(CCNc2nccc(-c3c(-c4cccc(O)c4)nc4sccn34)n2)S1(=O)=O`: the growth was 22.1% in [1]; 84.9% in experiment [2]; 38.1% in experiment [3]; 25.2% in experiment [4]; 92.4% in experiment [5] (10 µM unless noted); 22.9% in experiment [6]. For the same compound, the growth in [7] was -25% (active); in experiment [8], 58.8%; in experiment [9] it was 31.3%; in experiment [10] it was 37.8%; in [11], 13.9%; in experiment [12], 81.7%. Moreover, the growth is 60.1% in experiment [13]; 80.6% in [14]; 51.5% in experiment [15]; 15.5% in experiment [16]; 13.7% in experiment [17]; 60.6% in [18]. The growth in experiment [19] was 54.3%; in [20] it was 102%.
In the case of `CNC(=O)OC1C(O[C@H]2C[C@H]3[C@@H]4CC=C5C[C@@H](O)CC[C@]5(C)[C@H]4CC[C@]3(C)[C@H]2[C@H](C)C(=O)CCC(C)C)OCC(O)C1OC1OCC(O)C(O)C1OC(=O)c1ccc(OC)cc1` (some centres not stated), the growth in experiment [1] was -33.6% (active); in [2] it was 30.1%; in experiment [3] it was 59.9%; in [4], -18.8% (active); in experiment [5] (10 µM unless noted) it was 14%; in experiment [6], 39.2%. In addition, the growth was 0.834% (active) in [7]; -60.3% (active) in experiment [8]; -13.7% (active) in [9]; -40.2% (active) in experiment [10]; 1.47% (active) in [11]; -25.5% (active) in experiment [12]. Moreover, the growth was 35.5% in experiment [13]; 38.8% in [14]; 55.8% in experiment [15]; -20.6% (active) in experiment [16]; 28.3% in [17]; 62.7% in [18]. In [19], the growth is -5.93% (active).
For the compound `COc1ccc(-c2cc(C(=O)Nc3ccc(C)cc3)nc3[nH]c(=O)sc23)cc1`, the growth in [1] was 29.2%; in [2], 73.3%; in experiment [3] it was 58.2%; in experiment [4], 58.3%; in experiment [5] (10 µM unless noted), 61.1%; in [6], 90.2%. The growth in experiment [7] was 60.6%; in experiment [8], 9.83% (active); in [9] it was 71.1%; in experiment [10], 81.5%; in experiment [11], 76.8%; in [12], 47.2%. The growth in experiment [13] is 77.1%; in experiment [14], 100%; in experiment [15], 71.7%; in [16], 68.4%; in experiment [17], 70.3%; in experiment [18], 80.1%. The growth is 74.1% in experiment [19] and 78.3% in experiment [20].
Take `CCSc1cnnc2ccccc12`: the growth in experiment [1] is 115%; in experiment [2] it was 98.9%; in experiment [3] it was 103%; in experiment [4], 94.3%; in experiment [5] (10 µM unless noted), 116%; in experiment [6] it was 95.1%. Besides, the growth in [7] is 95.3%; in [8] it was 89.3%; in experiment [9], 97.2%; in [10], 89.7%; in experiment [11], 94.2%; in experiment [12] it was 111%. In addition, the growth in [13] was 104%; in experiment [14], 103%; in experiment [15] it was 103%; in experiment [16] it was 109%; in [17] it was 128%; in [18] it was 121%. Also, the growth is 117% in [19] and 104% in [20].
On to `Cc1cc(O)c2cc3c(O)c(O)ccc3cc2c1`, for which the growth in [1] was 124%; in experiment [2], 106%; in experiment [3], 112%; in experiment [4] it was 102%; in experiment [5] (10 µM) it was 115%; in experiment [5] (100 µM), -14.3% (active) and -64.8% (active). For the same compound, the growth in experiment [6] is 106%; in experiment [7] it was 105%; in [8], 103%; in [9], 118%; in experiment [10] it was 105%; in [11], 101%. Besides, the growth was 115% in experiment [12]; 81.5% in experiment [14]; 109% in experiment [16]; 98.1% in experiment [17]; 133% in experiment [18]; 110% in experiment [19]. The growth in [20] is 109%.
For the compound `C#C[C@]1(O)CC[C@H]2[C@@H]3CC=C4c5sc(-c6cccc(Br)c6)nc5CC[C@]4(C)[C@H]3CC[C@@]21C`, the growth is 98.2% in experiment [1]; 80.1% in experiment [2]; 96.3% in [3]; 62.6% in experiment [4]; 97.7% in experiment [5] (10 µM unless noted); 83.3% in experiment [6]. For the same compound, the growth in experiment [7] is 35%; in [8], 71.7%; in experiment [9], 61.4%; in [10], 58%; in [11] it was 45.6%; in experiment [12], 2.09% (active). The growth in experiment [13] is 98.7%; in [14], 75.5%; in experiment [15], 100%; in [16], 95.9%; in experiment [17], 102%; in experiment [18], 101%. The growth in [19] was 69.5%; in experiment [20], 91.1%.
